This is an account of results in PubChem BioAssay AID720517 (National Center for Advancing Translational Sciences (NCATS), 2013).

Inconclusive results are not listed. A number with no mark means an inactive call. Active and inactive are the calls of the source. Calls come from the whole dose curve; as a rule, active = well fitted activation curve with a large enough effect; inconclusive = small, poorly fitted or top-dose-only effect; inactive = flat fitted curve, though single readings scatter.
Potency is the fitted concentration of half-maximal effect.

The assay in a line: qHTS for Inhibitors of Cell Surface uPA Generation: FP59 Counterscreen for Cherry-picked Compounds. For activity (protection from FP59): 0% is about no effect. To be noted: FP59 anthrax toxin cytotoxicity counterscreen, cells; series mostly up to 115 µM; activity (protection from FP59): at the top concentration. A general note: qHTS replaces the single test concentration by a dilution series.
Regarding `COc1cccc(CC(=O)n2nc(N)c3cc4ccc(OC)cc4nc32)c1`, the “activity (protection from FP59)” value is -1.51%.
Turning to `COc1ccc(C(=O)OCC(=O)N(C)C2CCS(=O)(=O)C2)cc1S(=O)(=O)N(C)Cc1ccccc1` (stereo not given), the “activity (protection from FP59)” value was -1.36%.
Take `Cc1cccc(N2C(=O)N3[C@H](c4ccc(F)cc4)[C@@H]4C(=O)N(C5CCCCC5)C(=O)[C@@H]4[C@]3(Cc3ccc(Cl)cc3)C2=O)c1`: the “activity (protection from FP59)” value was -1.01%.
`O=C(NCc1ccccn1)C1CCN(C(=O)c2cc3sccc3n2Cc2ccc(F)cc2)CC1`: the “activity (protection from FP59)” value is -1.21%.
Consider `Cc1ccnc(N2CCN(C(=O)CSc3nc4ccccc4nc3N3CCC(C)CC3)CC2)c1`, for which the Potency was 65.6 µM (active).
Take `O=C(NCCCN1CCCC1=O)c1cccc(Oc2ccccc2)c1`: the “activity (protection from FP59)” value was -0.779%.
For the compound `CC1CN(C(=O)CCC(=O)NCc2ccccc2)c2ccccc2S1` (stereo not given), the “activity (protection from FP59)” value was -1.06%.
On to `CC(=O)NC(=S)Nc1ccc([N+](=O)[O-])cc1C`, for which the “activity (protection from FP59)” value is -1.26%.
Still for that read-out and setting: the same measure for `COCC(=O)N1CCC(n2nccc2NC(=O)c2ccccc2OC)CC1`: -1.56%.
As to `O=C(Nc1ccc(N2CCOCC2)cc1)c1ccc(Cl)c(S(=O)(=O)N2CCCC2)c1`, the “activity (protection from FP59)” value was -1.51%.
With `CSCC[C@H](NC(=O)[C@H](Cc1ccccc1)n1c(=O)[nH]c2ccccc2c1=O)C(=O)N1CCC[C@H]1C(=O)O`, the “activity (protection from FP59)” value was -1.3%.
In the case of `COc1ccc2c(c1)c1nnc(SCC(=O)Nc3ccccc3F)nc1n2C`, the “activity (protection from FP59)” value is -0.912%.
On to `O=S(=O)(c1ccc2nc(N3CCN(c4ccccc4)CC3)ccc2c1)N1CCCCC1`, for which the “activity (protection from FP59)” value is -1.27%.
As for `COc1ccc(-c2csc(NC(C)c3nc4cc(C(=O)NCCCO)ccc4n3Cc3ccc(C)cc3)n2)cc1` (stereo not given), the “activity (protection from FP59)” value is 7.96%.
Still for that read-out and setting: the value for `Cc1c(NC(=S)Nc2ccc(Cl)cc2)c(=O)n(-c2ccccc2)n1C` was -1.05%; that for `O=C(NC(=S)Nc1c(F)cc(F)cc1Br)c1ccc2c(c1)OCCO2` was -1.02%; that for `CCN(CC)S(=O)(=O)c1ccc(NC(=S)Nc2ccc(F)cc2)cc1` was -1.33%.
As to `NC(=O)CC(NC(=O)Cc1cccc2ccccc12)c1ccc(N2CCC(Cc3ccccc3)CC2)c([N+](=O)[O-])c1` (stereo not given), the “activity (protection from FP59)” value was -1.17%.
Turning to `CCc1ccccc1N1C(=O)CC(Sc2nccc(C)n2)C1=O` (stereo not given), the “activity (protection from FP59)” value is -1.23%.
In the case of `COC(=O)Cc1c(C)c2ccc(OCC(=O)N3CCCC(C)C3)c(C)c2oc1=O` (stereo not given), the “activity (protection from FP59)” value was -1.33%.
On the same count and under the same terms, the same measure for `COc1ccccc1N=Nc1c(C)[nH]n(-c2ccccc2)c1=O`: -1.4%; for `COc1ccc(OC)c(NC(=O)C2CC2c2ccccc2)c1` (stereo not given): -1.35%; for `COc1ccc(C(=O)NC(=S)Nc2ccc(NC(=O)c3ccco3)cc2)cc1[N+](=O)[O-]`: -1.56%.
`Cc1cc(C)cc(NC(=O)C(OC(=O)c2ccc(O)cc2)c2ccccc2)c1` (stereo not given): the “activity (protection from FP59)” value was 5.79%.
For `O=C(CCCC(=O)N1CCN(c2ccccc2F)CC1)c1ccccc1`, the “activity (protection from FP59)” value was -1.35%.
Consider `O=C1[C@H]2[C@@H](c3ccc(F)cc3)N3C(=O)N(c4ccccc4)C(=O)[C@@]3(Cc3ccc(Cl)cc3)[C@H]2C(=O)N1C1CCCCC1`, for which the “activity (protection from FP59)” value was -0.827%.
Regarding `CN(C(=O)CCn1c(=S)oc2ccccc21)c1ccc(F)cc1`, the “activity (protection from FP59)” value is -0.761%.
Take `CCOC(=O)C1=C(CN2CCN(C(=O)c3ccco3)CC2)NC(=O)NC1c1ccccc1` (stereo not given): the “activity (protection from FP59)” value is -0.369%.
Regarding `COc1cccc(NC(=O)c2nnn(CC(=O)Nc3cc(C)cc(C)c3)c2N)c1`, the “activity (protection from FP59)” value was -1.39%.
As to `Cc1ccc(-n2cccc2C(=O)NS(=O)(=O)c2ccc(C)cc2)cc1`, the “activity (protection from FP59)” value is -1.27%.
Still for that read-out and setting: the value for `Cn1nc(N2CCN(S(=O)(=O)c3ccccc3)CC2)c(=O)n(C)c1=O` was -1.3%; that for `COc1ccc(C(=O)c2sc(Nc3ccccc3)nc2N)cc1` was -1.2%; that for `Cn1c(C2CCCCC2)nc2cc(N)ccc21` was -1.49%.
Same read-out and setting: the value for `C[C@H](O)[C@@H]1C(=O)N2CCc3ccc(-c4cccc(F)c4)cc3[C@@H]2C[C@@H]1N(C)C(=O)C(C)(C)C` was 2.82%.
With `COC(=O)CCNS(=O)(=O)c1ccc2nsnc2c1`, the “activity (protection from FP59)” value is -1.4%.
Consider `O=C(COC(=O)c1ccc2ncsc2c1)NCc1cccc(Cl)c1`, for which the “activity (protection from FP59)” value was -1.35%.
Regarding `COc1ccc(C(=O)NC(C)c2cnn(-c3ccccn3)c2C)o1` (stereo not given), the “activity (protection from FP59)” value was -1.07%.
In the case of `C=CS(=O)(=O)c1ccc(Oc2ccc(S(=O)(=O)C=C)cc2)cc1`, the Potency was 52.1 µM (active).
For the compound `Cc1nc2nc(C)c(NS(=O)(=O)c3ccc(Cl)cc3)c(=O)n2[nH]1`, the “activity (protection from FP59)” value was -1.36%.
On to `COc1ccccc1CNC(=O)CCn1c(=O)oc2ccccc21`, for which the “activity (protection from FP59)” value was -1.54%.
